hgDAF12 agonist = hgDAF-12 agonism, primary luciferase screen | 370,000 tested, 1.8% active | activation, % at 6.8 µM | AID 687014 | HEK293 GAL4-hgDAF12 UAS-luciferase reporter, agonist luminescence; normalized to butyrate control;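 active = activation above a cutoff set at the mean of all screened compounds plus 3 SD, cut at about 10% in these data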
hcDAF12 agonist = activators of H. contortus DAF-12 nuclear receptor; AID 652067; HEK293 hcDAF-12 lit1-tk-luc reporter, luminescence; 0% DMSO, 100% Δ7-dafachronic acid; 370,000 tested, 1.4% active; activation, % at 6.8 µM;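 active = activation above the mean of all tested compounds plus 3 SD, cut at about 5.5% in these data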
DAX1 inh-1 = inhibits human nuclear receptor DAX1; HEK293 Gal4-DAX1 luciferase reporter, luminescence; inhibition, % at 6.75 µM; 340,000 tested, 0.99% active;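 active = inhibition above the mean over all tested compounds plus 3 SD, cut at about 4.2% in these data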;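 note: inhibition shows as a rise in luminescence from relieved DAX1 repression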
Target sequence (P51843 207-470 limits assumed): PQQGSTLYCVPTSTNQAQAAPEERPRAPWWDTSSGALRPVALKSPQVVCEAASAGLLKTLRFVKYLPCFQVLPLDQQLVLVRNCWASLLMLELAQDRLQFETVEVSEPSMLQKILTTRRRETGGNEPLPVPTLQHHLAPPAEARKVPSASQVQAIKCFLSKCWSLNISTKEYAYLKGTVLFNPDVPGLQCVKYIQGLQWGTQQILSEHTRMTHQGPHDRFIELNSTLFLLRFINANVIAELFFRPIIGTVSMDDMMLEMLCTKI
ssDAF12 agonist = activators of S. stercoralis DAF-12 nuclear receptor | HEK293 ssDAF-12/GRIP1 lit1-tk-luc reporter, luminescence; % of 3 µM dafachronic acid response | activation, % at 6.8 µM | 370,000 tested, 1% active | AID 652126;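 active = activation above the mean over all tested compounds plus 3 SD, cut at about 0.9% in these data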
DAX1 inh-2 = blocks DAX1 repression of SF-1 activated StAR promoter; HEK293T StAR-luciferase reporter, SF-1/DAX-1 repression relief; AID 652010; inhibition, % at 6.8 µM; 370,000 tested, 1.1% active;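 active = inhibition above the mean over all tested compounds plus 3 SD, cut at about 3.6% in these data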;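 note: higher inhibition means more luminescence from relief of DAX-1 repression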
SMARCA2 activ = increases SMARCA2 function in MMTV reporter cells | MG213 cells, MMTV-luciferase reporter, dexamethasone, overnight | activation, % at 9.1 µM | 370,000 tested, 1% active | AID 652017; in the data active = activation above about 7.8%
Numbers stand for hits; . = inactive; / = not tested or not shown. A selection: hits, their analogues and other compounds. The true share with any hit is near 4.8%.

SMILES	hgDAF12 agonist	hcDAF12 agonist	DAX1 inh-1	ssDAF12 agonist	DAX1 inh-2	SMARCA2 activ
CC1CCc2nc(NC(=O)CN3CCN(c4ccc(F)cc4)CC3)sc2C1 (stereo not drawn)	.	.	6.6	.	.	.
Cc1ccccc1CS(=O)(=O)Cc1ccc(C(=O)Nc2ccc(F)cc2F)o1	.	.	/	.	.	.
COc1ccc(NC(=O)c2cc(C3CC3)on2)c(OC)c1	.	.	.	1.1	.	.
Cc1ccc(NC(=O)CCCCCNS(=O)(=O)c2ccc(C)cc2)cc1	.	.	.	1.1	.	.
Cc1cc(C(=O)N/N=C/c2ccc3c(c2)OCO3)c(C)o1	11	.	.	.	.	.
COCc1cc(N2CCNC[C@H]2C)ccc1N1CCN(Cc2ccccc2)[C@@H](C)C1	.	.	/	.	.	.
Cc1cccc(NS(=O)(=O)c2cccc(C(=O)NCC3(N4CCOCC4)CCCCC3)c2)c1	.	.	.	.	.	.
Cc1ccccc1CN1CCCCC(NC(=O)C2CCC2)C1=O (stereo not drawn)	.	.	/	1.9	.	.
COc1ccc(S(=O)(=O)NC(C)C(=O)NCc2ccncc2)cc1OC (stereo not drawn)	.	.	5.8	.	.	.
CCN1CCN(C(=O)c2cc3c(=O)n(C)c4ccccc4c3n2C)CC1	.	.	5.8	.	.	.
Cc1ccccc1Cn1cc(COC(=O)N(C)Cc2ccccc2)nn1	.	.	/	.	.	.
COC(=O)c1ccc(NC(=O)COC(=O)C2CC(=O)N(Cc3ccccc3)C2)cc1 (stereo not drawn)	.	.	4.2	.	.	.
Clc1ccc(-c2nc(-c3ccccn3)no2)cc1Cl	12	.	.	.	3.6	.
Cc1ccc(C(=O)N/C(=C/c2ccco2)C(=O)NCc2ccco2)cc1	.	.	.	.	.	.
O=C(CSCc1ccccc1Cl)Nc1ccc2c(c1)OCCO2	11	.	5.8	.	.	.
O=C(c1cc([N+](=O)[O-])[nH]n1)N1CCSCC1	.	.	5.4	.	.	.
COc1cccc(/C=C2\CC3(OC(=O)c4ccc(Cl)cc4)CCCN2C3)c1 (stereo not drawn)	.	.	/	.	.	.
COc1ccc(-c2nnc(SCC(=O)NN=C(C)c3cccc4ccccc34)n2-c2ccccc2)cc1	.	.	/	.	.	.
CCOC(=O)c1sc(NC(=O)CSc2nncn2C)nc1C	.	.	5.2	.	.	.
Cc1ccc(CCNC(=O)CC2Oc3ccc(C)cc3NC2=O)cc1 (stereo not drawn)	.	.	10.7	.	.	.
NC(=O)CSCc1nc2ccccc2s1	.	6.0	.	.	.	.
Cc1ccc(NCc2ccccc2O)cc1	.	.	.	.	.	.
O=C(CSc1nc2ccccc2o1)NN=C/C=C/c1ccccc1	.	.	/	.	.	.
CCOC(=O)c1csc(NC(=O)C2CCCN(S(=O)(=O)c3cc(OC)ccc3OC)C2)n1 (stereo not drawn)	.	.	/	.	.	.
CC(=O)c1c(C(=O)O)c2ccccc2[nH]c1=O	.	.	4.8	.	.	.
SMILES	hgDAF12 agonist	hcDAF12 agonist	DAX1 inh-1	ssDAF12 agonist	DAX1 inh-2	SMARCA2 activ
COC(=O)C1=C(C)N(C)C(=NCc2ccc3c(c2)OCO3)NC1c1cccc(Cl)c1 (stereo not drawn)	.	.	/	.	.	.
Nc1ccccc1C#Cc1ccccc1	.	.	.	.	.	.
O=C(COc1ccc(Cl)cc1)Nc1cccc(-c2ccc(N3CCOCC3)nn2)c1	12	.	.	.	.	.
Cc1cccc(C)c1NC(=S)/C(=C(\[O-])c1cccs1)[n+]1ccccc1	.	5.8	.	.	.	.
CC(C)c1ccc(NC(=O)NN2CCOCC2)cc1	12.6	.	5.0	1.5	4.3	.
O=C(NC1CC1)C1=C[C@H](c2ccc3c(c2)OCO3)C[C@H](OCc2ccc(CO)cc2)O1	10.8	.	.	.	.	.
Cc1ccc(S(=O)(=O)NCCNc2ccccc2[N+](=O)[O-])cc1	.	.	4.3	.	.	.
COc1ccc2ccccc2c1C=NNC(=O)c1cc(-c2ccc(C)c(C)c2)n[nH]1	.	.	/	.	.	.
COC(=O)[C@]12C[C@H](CC(=O)N3CCCC3)C(=O)N(Cc3ccc4c(c3)OCO4)C1=C[C@H](C(C)C)O[C@@H]2C1CC1	.	.	/	.	.	.
COc1ccc(CNC(=O)CSc2ccsc2[N+](=O)[O-])cc1	.	.	.	1.3	.	.

Compound activity deposited in PubChem BioAssay by The Scripps Research Institute Molecular Screening Center.
